# AHR act = AHR activators, primary screen, cell-based, luminescence, luciferase reporter, human; AHR-responsive luciferase reporter cells; activation, % at 5 µM; 2.5% of 320,000 active; in the data active = activation above about 47%;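 note: 0% = vehicle wells and 100% = reference agonist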
# DAX1 inh-1 = DAX1 (NR0B1) inhibitors on StAR promoter, primary screen, cell-based, luminescence, SF-1 (NR5A1), full-length DAX-1. HEK293T StAR-luciferase reporter, SF-1/DAX-1 repression relief. inhibition, % at 6.8 µM. 1.1% of 370,000 active;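 active = inhibition above the mean over all tested compounds plus 3 SD, cut at about 3.6% in these data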;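 note: 0% = DAX-1 cells with DMSO and 100% = cells lacking DAX-1 with DMSO; higher inhibition means more luminescence from relief of DAX-1 repression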
# hcDAF-12 act = H. contortus DAF-12 nuclear receptor activators, primary screen, cell-based, luminescence, HEK293, lit1-tk-luc reporter. HEK293 hcDAF-12 lit1-tk-luc reporter; 0% DMSO, 100% Δ7-dafachronic acid. activation, % at 6.8 µM. 1.4% of 370,000 active. AID 652067, 2013;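 active = activation above the mean of all tested compounds plus 3 SD, cut at about 5.5% in these data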;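 note: 100% = response to 3 µM Δ7-dafachronic acid high control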
# hgDAF12 agonist = H. glycines DAF-12 receptor agonists, primary screen, cell-based, luminescence, HEK293, GAL4 fusion, UAS-luciferase. Nuclear hormone receptor DAF-12 (Heterodera glycines), GAL4 fusion. HEK293 GAL4-hgDAF12 UAS-luciferase reporter, agonist luminescence; normalized to butyrate control. AID 687014, 2013. activation, % at 6.8 µM. 1.8% of 370,000 active;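 active = activation above a cutoff set at the mean of all screened compounds plus 3 SD, cut at about 10% in these data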;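 note: 0% = DMSO wells and 100% = sodium butyrate wells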
# DAX1 inh-2 = DAX1 (NR0B1) inhibitors, primary screen, cell-based, HEK293, Gal4-DAX1, luciferase luminescence. Nuclear receptor subfamily 0 group B member 1 (Homo sapiens), P51843. HEK293 Gal4-DAX1 luciferase reporter. inhibition, % at 6.75 µM. 0.99% of 340,000 active;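 active = inhibition above the mean over all tested compounds plus 3 SD, cut at about 4.2% in these data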;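 note: 0% = DAX1-transfected cells with DMSO and 100% = empty-vector control cells with DMSO; inhibition shows as a rise in luminescence from relieved DAX1 repression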
# ssDAF-12 act = S. stercoralis DAF-12 nuclear receptor activators, primary screen, cell-based, luminescence, HEK293, GRIP1 co-expression, lit1-tk-luc | activation, % at 6.8 µM | HEK293 ssDAF-12/GRIP1 lit1-tk-luc reporter; % of 3 µM dafachronic acid response | Nuclear hormone receptor DAF-12 (Strongyloides stercoralis) | 1% of 370,000 active;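 active = activation above the mean over all tested compounds plus 3 SD, cut at about 0.9% in these data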;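 note: 0% = DMSO-only wells and 100% = 3 µM delta7-dafachronic acid wells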
# DAX1 conf = DAX1 (NR0B1) inhibitors relieving SF-1 repression, confirmation, cell-based, luminescence, HEK293T, full-length DAX-1, SF-1 activated StAR promoter; shares compounds with DAX1 inh-1; HEK293T StAR-promoter luciferase reporter, SF-1/DAX-1 repression; inhibition, % at 6.8 µM; 87% of 2,400 active;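 active = inhibition above the average of every tested compound plus 3 SD, cut at about 3.8% in these data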;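 note: 0% = DAX-1 cells with DMSO and 100% = no DAX-1 control cells with DMSO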
# Target sequence (P51843 whole entry, looked up): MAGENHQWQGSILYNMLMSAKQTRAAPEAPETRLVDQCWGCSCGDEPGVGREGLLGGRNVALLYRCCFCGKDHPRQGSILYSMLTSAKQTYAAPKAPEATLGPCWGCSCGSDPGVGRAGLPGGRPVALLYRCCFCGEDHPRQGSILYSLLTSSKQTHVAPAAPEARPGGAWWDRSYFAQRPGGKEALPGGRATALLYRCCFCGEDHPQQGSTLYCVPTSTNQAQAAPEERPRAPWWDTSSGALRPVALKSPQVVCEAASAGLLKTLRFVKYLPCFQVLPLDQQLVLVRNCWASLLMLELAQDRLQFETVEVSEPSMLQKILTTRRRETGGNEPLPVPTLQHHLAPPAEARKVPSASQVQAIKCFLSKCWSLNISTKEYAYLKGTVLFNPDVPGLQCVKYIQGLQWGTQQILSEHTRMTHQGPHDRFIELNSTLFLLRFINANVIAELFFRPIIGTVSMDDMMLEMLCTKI
# SF1 AF2mut Luc = StAR reporter signal changes without DAX1, counter-screen for DAX1 inhibitor project, cell-based, luminescence, AF-2 mutant SF-1, transactivation. 78% of 2,400 active. HEK293 StAR-luciferase, SF-1 AF2 mutant. shares compounds with DAX1 inh-1. inhibition, % at 6.8 µM. AID 652136, 2013;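 active = inhibition above the mean of all tested compounds plus 3 SD, cut at about 3% in these data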;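 note: 0% = DAX-1 transfected cells with DMSO and 100% = cells without DAX-1 with DMSO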
# Numbers without * were called inactive; . = not tested or not shown. Compounds with a hit are over-represented: about 5.7% of the library has one in this group of screens.
SMILES,AHR act,DAX1 inh-1,hcDAF-12 act,hgDAF12 agonist,DAX1 inh-2,ssDAF-12 act,DAX1 conf,SF1 AF2mut Luc
O=C(CCS(=O)(=O)c1ccccc1)N(CCCN1CCOCC1)c1nc2ccc(F)cc2s1,6,6.7*,1,9,0,-1,5.5*,2
O=C(c1cc2ccccc2cc1O)N1CCN(c2ccc([N+](=O)[O-])cc2)CC1,5,-2,0,-3,-1,-1,.,.
CN(CC(=O)Nc1ccccc1Cl)C(=O)COC(=O)C1CC1,-1,1,0,-1,0,-1,.,.
CCN(CC(=O)Nc1ccc2c(c1)OCCO2)C(=O)/C=C/c1cccc(OC)c1OC,12,2,1,5,2,0,.,.
O=C(N/N=C/c1c[nH]c2ccccc12)c1ccccc1Cl,.,0,5,5,1,0,.,.
O=S(=O)(/C=C/c1ccccc1)Nc1cccc(S(=O)(=O)NC2=NCCC2)c1,0,0,1,1,-1,-1,.,.
CCC(=O)Nc1ccc(-c2nnc(-c3ccccc3)o2)cc1,-1,4.5*,2,10*,2,1,14*,4.5*
COC(=O)C1CCC(=O)N1C(c1ccc(OC)cc1)c1cc(OC)c(OC)c(OC)c1 (stereo unspecified),.,6.2*,0,-5,1,-1,20*,-7
O=S1(=O)CC(N2CC=CC2)CN1Cc1cn(Cc2ccc(F)cc2)nn1 (stereo unspecified),.,5.2*,0,-2,.,-1,2,1
CCc1[nH]nc(C(=O)NC2CCCc3c2cnn3-c2cc(C)cc(C)c2)c1C (stereo unspecified),-2,3,-2,-1,0,-1,.,.
N/C(=N\OC(=O)c1ccc([N+](=O)[O-])cc1)c1cccnc1,-2,0,0,2,1,-1,.,.
Cc1ccc(NC(=O)COc2ccc3c(c2)CCC3)nc1,13,5.1*,0,11*,3,0,8.4*,3.5*
O=C(C[C@H]1CC[C@H]2[C@@H](COC[C@@H](O)CN2C(=O)c2cnccn2)O1)NCc1ccc(Oc2ccccc2)cc1,.,-1,-2,-1,.,-1,.,.
COc1ccc(NC(=O)CCN2C(=O)[C@@H]3[C@H](C2=O)[C@H]2C=C[C@@H]3C2)cc1,-1,1,0,2,1,-1,.,.
C[C@H]1CN([C@@H](C)CO)C(=O)CCCn2cc(nn2)CO[C@@H]1CN(C)S(=O)(=O)c1ccccc1F,.,0,0,2,.,-1,.,.
O=C(/C=C/c1ccco1)Nc1ccc2c(c1)OCO2,72*,6.1*,2,12*,2,0,11*,6.0*
CC(C)n1nnnc1C1c2ccccc2C(=O)N1CCc1c[nH]c2ccccc12 (stereo unspecified),.,5.5*,3,5,.,-1,3,2
CC(C)(C)c1ccc(COC(=O)Nc2ccc(F)cc2)cc1,2,0,0,3,-1,-1,.,.
O=C(O)[C@H](Cc1ccccc1)NC(=O)N1CCN(c2ccc(F)cc2)CC1,0,0,0,1,1,-2,.,.
COc1ccc2nc(SCC(=O)/C(C#N)=C(\C)N)[nH]c2c1,27,4.8*,5.8*,9,1,0,14*,8.8*
O=C(CSc1nnc(-c2ccncc2)o1)Nc1cc(F)ccc1F,1,4.9*,3,13*,1,-1,5.2*,5.9*
O=c1cccc(-c2ccc3ccccc3c2)o1,.,6.6*,0,7,.,-1,5.0*,3.1*
C[C@H](O)[C@@H]1C(=O)N2CCc3c([nH]c4ccccc34)[C@@H]2C[C@@H]1N(C)Cc1ccc(Cl)cc1,.,6.2*,1,3,0,-1,1,0
CN(N=O)c1ccc(C=C2C=Cc3ccccc32)cc1,.,6.3*,7.4*,11*,5.0*,1.0*,12*,6.8*
O=C(Nc1nnc(C2CC2)s1)c1cncc(Br)c1,42,4.8*,1,7,1,-1,5.9*,3.9*
SMILES,AHR act,DAX1 inh-1,hcDAF-12 act,hgDAF12 agonist,DAX1 inh-2,ssDAF-12 act,DAX1 conf,SF1 AF2mut Luc
COc1ccc(NS(=O)(=O)c2cccc(C(=O)NCC3(N4CCCCC4)CCCCC3)c2)cc1,2,7.8*,1,4,1,-1,10*,5.4*
COc1cc([C@@H]2c3cc4c(cc3[C@H](O)[C@H]3COC(=O)[C@H]23)OCO4)cc(OC)c1OC,10,12*,0,-4,0,0,15*,-5
O=C(NCCC1=CCCCC1)c1ccc(F)cc1,5,6.4*,5,11*,-1,0,18*,6.3*
Cc1ccc2c(Cl)c(C(=O)NC3CC3)sc2c1,.,5.9*,0,6,2,0,4.4*,2
COC(=O)c1ccccc1NC(=O)c1onc(C)c1Cl,.,0,0,3,1,-1,.,.
Cc1cn([C@H]2C[C@H](O)[C@@H](CNC/C=C/c3ccccc3[N+](=O)[O-])O2)c(=O)[nH]c1=O,.,0,3,1,1,0,.,.
CN(Cc1ccccc1)C(=O)CCC1CCN(S(C)(=O)=O)CC1,-4,0,0,1,0,-1,.,.
O=C(NCc1ccccn1)c1ccc(Cl)c(S(=O)(=O)N2CCOCC2)c1,0,0,1,-1,0,0,.,.
Cc1ccnc(NC(=O)c2ccc(C(=O)c3ccccc3)cc2)c1,5,9.1*,4,9,-3,-1,11*,3.2*
CC1CCN(c2ccc(-c3cccc(NC(=O)c4ccco4)c3)nn2)CC1,-11,8.0*,3,10,-1,0,11*,3.4*
CC(=O)N(C)c1ccc(C=C2C=Cc3ccccc32)cc1,.,4.9*,6.2*,6,0,0,3,-2
CCOC(=O)N/N=C1\CCS(=O)(=O)c2ccc(Cl)cc21,3,0,1,0,2,0,.,.
COc1ccc(C2=NN3C(C2)c2ccccc2OC3c2cccs2)cc1 (stereo unspecified),2,4.5*,7.9*,23*,2,0,12*,7.6*
CCOC(=O)Cc1c(C)c2c(C)[nH]nc2oc1=O,0,5.4*,-1,2,-1,-1,-1,0
O=C(Nc1ccccc1)N(c1ccccc1)C1C=CS(=O)(=O)C1 (stereo unspecified),2,0,0,-2,.,-1,.,.
